Compound activity: PubChem BioAssay, National Center for Advancing Translational Sciences (NCATS)
Most compounds without a hit are left out; they make up all but 3.7% or so of the library.
RE007 growth inh: qHTS Assay for Inhibitors of the HIV-1 protein Vpr; S. pombe RE007 Vpr strain, BacTiter-Glo ATP luminescence, 24 h; Potency, µM (series often up to 92.2 µM), usual class: inhibitors; 360,000 compounds, 0.21% hits; active = well fitted falling curve with a large enough effect; inconclusive = small, poorly fitted or top-dose-only effect; inactive = no such curve, though single readings can be large or run the other way; note: nearly all actives have a fitted effect of over 50% in size
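Fission yeast strain RE007, carrying one chromosomally integrated HIV-1 vpr copy, was seeded at OD 0.01 in PMG+AL medium with 23 nL pinned compound. After 24 h at 30 °C and 99% humidity, viability was read by BacTiter-Glo luminescence.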
Sm TGR block: qHTS Assay for the Inhibitors of Schistosoma Mansoni Peroxiredoxins | Schistosoma mansoni thioredoxin glutathione reductase (TGR), Q962Y6 | 360,000 compounds, 3% hits | Potency, µM (series often up to 114 µM), usual class: inhibitors | purified TGR, DTNB reduction, TNB absorbance 405 nm; note: nearly all actives have a fitted effect of over 60% in size
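TGR 20 nM + NADPH 100 uM (dispensed conc.), cpd preinc 15 min RT; start with NADPH (500 uM addition) then DTNB (15 mM addition). Kinetic TNB absorbance, 405 nm filter. Four-parameter Hill fit across titration.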
FMDV antiviral: High Throughput Screening for Foot and Mouth Disease Virus Antivirals; FMDV antiviral cell-based qHTS; Potency, µM (titrated, usually from 57.9 µM), most hits filed as inhibitors; 410,000 compounds, 1.2% hits; calls by dose curve; tested in HEK293T cells; note: read-out not given here; nearly all actives have a fitted effect of over 45% in size
TbPYK inhibitor: qHTS of Trypanosoma Brucei Inhibitors | pyruvate kinase (Trypanosoma brucei), Q57TT1 | TbPYK enzyme, Kinase-Glo Plus ATP luminescence, 45 min | Potency, µM (series often up to 76.8 µM), usual class: inhibitors | 410,000 compounds, 0.12% hits; note: nearly all actives have a fitted effect of over 50% in size
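TbPYK + substrate in 50 mM TEA pH 7.2, 100 mM KCl, 10 mM MgCl2, 0.05% BSA, 0.01% Tween-20; cpd pinned; ADP 130 uM final; 45 min RT; Kinase-Glo Plus 10 min; luminescence endpoint.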
Of the large screens only hits and unclear results are named; the others gave an inactive call. Unless noted, calls come from the whole dose curve; as a rule, active = well fitted curve in the direction sought with a large enough effect; inconclusive = small, poorly fitted or top-dose-only effect, or another doubt; inactive = no such curve, though single readings can be large; an effect the other way counts as inactive or inconclusive.

Cc1nc2nc(SCC(=O)NCCc3ccc(Cl)cc3)nn2c(C)c1Cc1c(F)cccc1Cl	none (no result: RE007 growth inh)
CC(=O)Nc1nn(C)c2nc3cc(C)ccc3cc12	none
CC(C)OCc1cc(CN2CCN(c3ccccc3)CC2)c(O)c2ncccc12	Sm TGR block inconclusive, FMDV antiviral inconclusive (no result: RE007 growth inh)
Cc1ccc(NC(=O)CN(C)Cc2c(O)ccc3ccccc23)cc1	RE007 growth inh inconclusive, Sm TGR block 0.32µM
C=CCOC(=O)Nc1nc(CCNC(=O)OC(C)(C)C)c(C(=O)OC)s1	none (no result: Sm TGR block, TbPYK inhibitor)
Cc1c(Cl)c(-c2n[nH]c(=S)n2-c2ccccc2)nn1C	TbPYK inhibitor 2.82µM
COC(=O)CN1C(=O)[C@H]2[C@@H](c3ccc(C)o3)N3C(=O)CN(Cc4ccccn4)C(=O)[C@@]3(C)[C@H]2C1=O	Sm TGR block 25µM
Cc1cc(Nc2ccccc2Cl)n2nc(-c3ccco3)nc2n1	Sm TGR block inconclusive (no result: RE007 growth inh)
CCOc1cccc2sc(N(Cc3cccnc3)C(=O)c3ccco3)nc12	none (no result: RE007 growth inh)
Cc1nnc(NC(=O)c2nc(SCc3ccccc3F)ncc2Cl)s1	none (no result: RE007 growth inh)
Cc1ccc(C)c(S(=O)(=O)N2CCN(C(=O)/C=C/c3ccco3)CC2)c1	Sm TGR block 3.98µM
OCCCc1ccc(O)c(O)c1	Sm TGR block 3.55µM
COCCCNC(=O)/C=C/c1ccc(Cl)cc1Cl	none
Cc1cc2cc(CNC(=O)c3ccc(Br)o3)ccc2[nH]1	Sm TGR block 40µM
COC(=O)CCCn1c(C)cc(C(=O)CCl)c1C	Sm TGR block 7.94µM, FMDV antiviral 28.2µM
Cc1cccc[n+]1CCCCCCCCCC[n+]1ccccc1C	none
Cc1ccc(C(=O)NCC(=O)OCc2cc(=O)n3nc(C4CCCCC4)sc3n2)cc1	none (no result: RE007 growth inh)
CC1C/C(=C/c2ccco2)C(=O)/C(=C/c2ccco2)C1 (configuration not stated)	Sm TGR block 1.4µM (no result: RE007 growth inh, FMDV antiviral, TbPYK inhibitor)
COc1cc(=O)n2c(c1C(=O)N(C)Cc1nonc1C)CCN(C(=O)c1ccc(C)c(C)c1)CC2	none (no result: RE007 growth inh, Sm TGR block, TbPYK inhibitor)
COc1cc(C2/C(=C(\O)c3ccc4c(c3)OCCO4)C(=O)C(=O)N2Cc2ccco2)ccc1O (configuration not stated)	none
O=C(C1CC1)N(CCc1ccccc1)Cc1nc2ccccc2c(=O)[nH]1	FMDV antiviral 28.2µM
O=C(c1ccco1)N1CCN(c2nc3ccccc3c(=O)n2-c2ccccc2)CC1	FMDV antiviral 7.08µM
CCOc1cc(C2c3c(-c4ccccc4O)n[nH]c3C(=O)N2Cc2cccnc2)ccc1O (configuration not stated)	none (no result: RE007 growth inh)
O=C(NCCc1ccccc1)C1CCN(c2nc3ccccc3o2)CC1	none
COc1ccc(N2CCCC2)c(NC(=O)c2ccc(Br)o2)c1	Sm TGR block 44.7µM, FMDV antiviral inconclusive
CC#CC#Cc1cccc(=O)o1	Sm TGR block 20µM
O=C(NCc1ccc2[nH]c3c(c2c1)CCCC3)N1CCOCC1	Sm TGR block 35.5µM (no result: RE007 growth inh, FMDV antiviral, TbPYK inhibitor)
Cc1nnc(SCC2=C(C(=O)O)N3C(=O)C(NC(=O)COc4ccccc4)C3SC2)s1 (configuration not stated)	Sm TGR block 7.94µM
Cc1ccc(/C=C/C(=O)Nc2cccc3ncccc23)o1	Sm TGR block 8.91µM, TbPYK inhibitor inconclusive (no result: FMDV antiviral)
Cc1cc(C)cc(NC(=O)Cn2c(C)cc(C)c(C#N)c2=O)c1	none (no result: RE007 growth inh)
CCN(CC(=O)Nc1ccc(NC(C)=O)cc1)C(=O)/C=C/c1ccc(C)o1	Sm TGR block 45µM
CC(C)c1ccc(/C=C/C(=O)NC(=S)NN2CCOCC2)cc1	none
COc1ccc(/C(C)=N/Nc2ccccc2Cl)c(O)c1	Sm TGR block 14µM
Cc1ccc(NC(=O)c2noc3c2CCC3)cc1C	none
N#Cc1nc(/C=C/c2ccc(F)cc2)oc1N1CCCCC1	none (no result: RE007 growth inh)
CCOc1ccccc1NC(=O)C1=C(C)Nc2ncnn2C1c1cccs1 (configuration not stated)	none (no result: RE007 growth inh)
COCCNC(=S)Nc1ccc2nc(N3CCCC3)cc(C)c2c1	Sm TGR block 44.7µM
C=CCn1c(=O)[nH]c2cc(C(=O)N3CCN(c4ccc(C(C)=O)cc4)CC3)ccc2c1=O	FMDV antiviral 14µM
CCOC(=O)c1cccc(NC2c3ccccc3C(=O)N2Cc2ccco2)c1 (configuration not stated)	Sm TGR block inconclusive, FMDV antiviral 13µM
C=C1C(=O)OC2C1C(OC(=O)C(C)=CC)CC(=C)C1C(O)C3OC3(C)C21O (configuration not stated)	FMDV antiviral 28µM (no result: Sm TGR block)
CCOC(=O)/C(=C/c1ccc(OC(=O)c2ccccc2)cc1)C(C)=O	RE007 growth inh 28µM, Sm TGR block inconclusive
O=C(Nc1nc2cc3c(cc2s1)OCCO3)C1=COCCO1	RE007 growth inh inconclusive, FMDV antiviral 4µM, TbPYK inhibitor inconclusive
Nc1c(C(=O)N/N=C/c2ccc(Cl)cc2)cnn1-c1ccccc1	none
CCn1c(/C=C2/C(=O)N(C)c3ccccc32)nc2ccccc2c1=O	FMDV antiviral inconclusive
O=C(O)[C@H]1CCC(=O)N1Cc1ccco1	none
